Assay outcomes as filed in PubChem.
In the library only some 6.1% were active in any assay of this set; here they are far more common.
DRD3 agonist: qHTS of D3 Dopamine Receptor Agonist: qHTS. D3R DiscoveRx beta-arrestin cells, luminescence, 90 min. max activation, %. 410,000 compounds, 0.58% hits; in the data active = max activation above about 30%
Target sequence (P35462 whole entry, looked up): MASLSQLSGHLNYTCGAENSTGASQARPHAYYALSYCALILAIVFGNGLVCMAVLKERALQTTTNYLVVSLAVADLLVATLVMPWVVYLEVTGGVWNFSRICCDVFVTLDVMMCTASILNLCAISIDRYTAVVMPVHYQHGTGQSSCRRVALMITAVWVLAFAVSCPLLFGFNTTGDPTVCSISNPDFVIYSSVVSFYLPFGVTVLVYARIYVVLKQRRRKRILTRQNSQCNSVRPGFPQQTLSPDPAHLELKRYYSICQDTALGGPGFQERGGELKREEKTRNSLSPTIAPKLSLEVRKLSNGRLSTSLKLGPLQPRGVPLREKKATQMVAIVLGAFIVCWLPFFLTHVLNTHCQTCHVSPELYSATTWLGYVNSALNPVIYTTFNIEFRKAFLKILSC
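Cells at 1500/well, incubated overnight, then treated with pinned compounds (dopamine as control) for 90 min at 37 degrees C. DiscoveRx reagent added for 30 - 60 minutes at room temperature; luminescence read.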
ERG-DNA inh: qHTS for Small Molecule Inhibitors of the ERG Ets/DNA interaction; fluorescence polarization, His-ERG Ets domain / labelled DNA; Potency, µM (titrated, usually from 76.9 µM), usual class: inhibitors; 370,000 compounds, 0.028% hits; active = well fitted inhibition curve with a large enough effect in the polarisation, with a control signal flat; inconclusive = small, poorly fitted or top-dose-only effect, or effect the other way, or a change in a side signal; inactive = no such curve, though single readings can be large or run the other way; the % refers to the polarisation;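 also: polarization taken with two DNA probes labelled with fluorescein and Texas red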
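His-tagged ERG Ets domain (1 uM in the protein solution; 300mM KCl, 50mM Tris-HCl, 1mM EDTA, 1mM DTT, pH 7.5) received compound, then a probe mix of 5 nM fluorescein-DNA and 100nM Texas-615-DNA. Fluorescence polarization was read for both dyes.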
D1 antag: Antagonist of Human D 1 Dopamine Receptor: qHTS | HEK293 TREx D1 cells, calcium flux, dopamine EC80; active compounds read low | 360,000 compounds, 3.2% hits | activity change, negative = inhibition, % at 10 µM; in the data active = activity change below about -30%
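After overnight tetracycline induction at 30 C, force-coupled D1 HEK293 cells took up a no-wash calcium dye at room temperature. Compounds were added and monitored 180 s, and the response to EC80 dopamine was then recorded.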
D1 PAM: Potentiators of Human D1 Dopamine Receptor: qHTS; HEK293 TREx D1 cells, calcium flux, dopamine EC20 potentiation; potentiation, % at 10 µM; 360,000 compounds, 0.036% hits; AID 504651, 2011; in the data active = potentiation above about 30%
D3 antag: qHTS of D3 Dopamine Receptor Antagonist: qHTS; D(3) dopamine receptor (Homo sapiens), P35462; D3R cells, DiscoveRx beta-arrestin luminescence, antagonist mode; active compounds read low; max response, negative = inhibition, %; 360,000 compounds, 2.5% hits; AID 652054, 2013; in the data active = max response below about -50%; inconclusive = no clear call, values can overlap the other calls
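Cells expressing the human receptor were seeded at 1500 cells/well, incubated overnight at 37 degrees C in 5% CO2, then exposed to library compounds with dopamine controls for 90 minutes at 37 degrees C before luminescent detection.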
D1 ag: Allosteric Agonists of the Human D1 Dopamine Receptor: qHTS | D(1A) dopamine receptor (Homo sapiens), P21728 | HEK293 T-REx D1 cells, calcium flux, agonist mode | activation, % at 2 µM | 360,000 compounds, 1% hits | AID 504660, 2011; in the data active = activation above about 30%
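Inducible HEK293 T-REx D1 cells, force-coupled to calcium signalling, were plated at 4000 cells/well with tetracycline and held overnight at 30 C. After no-wash calcium dye loading, compound-evoked calcium rise over 180 s flagged agonists.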
Numbers stand for hits; n = inactive; u = inconclusive; x = not tested or not shown.

SMILES	DRD3 agonist	ERG-DNA inh	D1 antag	D1 PAM	D3 antag	D1 ag
COc1ccc(-c2cc(-c3ccc(O)cc3)nc(N)c2C#N)cc1	n	n	n	n	n	n
OC1(c2ccc3c(c2)OCO3)CCN(Cc2ccc(F)cc2)CC1	n	n	n	n	-99	n
CCCCc1cc(=O)oc2cc(C)c(CN3CCCC3)c(O)c12	30	n	n	n	n	n
CC(=O)Nc1ccc(OCC(O)Cn2cccn2)cc1 (stereo unspecified)	n	n	-35	n	n	n
CCOc1ccc(/C=C/C(=O)N(CC)CC(=O)Nc2ccc3c(c2)OCCO3)cc1OC	n	n	n	n	n	n
COCCN(C(=O)c1cc(OC)c(OC)c(OC)c1)c1c(N)n(Cc2ccccc2)c(=O)[nH]c1=O	n	n	n	n	n	n
Cc1cc(OCC(=O)Nc2ccccc2N2CCOCC2)c(C(C)C)cc1Cl	n	n	n	n	n	n
COc1ccc(NC2=Nc3ccccc3N[C@@]23C[C@H]2CCCC(=O)N4CC[C@@H](C3)[C@@H]24)cc1	n	n	x	x	-68.1	x
Cc1cc(OCC(=O)Nc2cccc(S(=O)(=O)N3CCCCC3)c2)ccc1Cl	n	n	n	n	n	n
Cc1cc(N2CCCC2=O)ccc1S(=O)(=O)NCCOc1ccccc1	n	n	n	n	n	n
COc1ccc(NC(=O)CN(C)C(=O)c2cccc(S(=O)(=O)Nc3ccc(F)cc3)c2)cc1	n	n	n	n	n	n
CCOc1ccc(CCNC(=O)c2cn(CC)c3ccc(S(=O)(=O)N4CCc5ccccc5C4)cc3c2=O)cc1OCC	n	n	-47	n	x	n
CCOC(=O)c1ccc(Nc2ncnc3c2cnn3-c2cccc(Cl)c2)cc1	n	n	n	n	x	n
C=CCc1ccc(OCCCCN2CCC(C)CC2)c(OC)c1	n	n	n	n	-59	n
CCOC(=O)c1ccc(NC(=O)COc2ccc(S(=O)(=O)NC(C)CC)cc2)cc1 (stereo unspecified)	n	n	-38	n	n	n
CCCCOC(=O)c1ccc(NS(=O)(=O)c2c(C)nc3scc(C)n3c2=O)cc1	36	n	n	n	x	n
CCCCN(C(=O)COC(=O)c1nc2nc(C)cc(C)n2n1)C1CCS(=O)(=O)C1 (stereo unspecified)	n	n	n	n	n	n
CCOc1ccc(CCN2C(=O)C(=O)N([C@H](CCCN(C)Cc3ccccc3)CNCc3ccccc3)C[C@@H]2C(C)C)cc1	x	x	n	n	x	41
Cc1ccc(S(=O)(=O)N(C)C)cc1NC(=O)COc1ccccc1C(=O)Nc1ccccc1	n	n	n	n	n	n
CCOC(=O)c1sc2ncn(CC(=O)Nc3cccc(C)c3)c(=O)c2c1C	n	n	-35.1	n	x	n
Cc1ccc(NC(=O)C2c3ccccc3-c3ccccc32)cc1	n	x	x	x	n	x
Cc1cc(C)c(C#N)c(N2CCN(CCOc3ccc(Cl)cc3)CC2)n1	n	x	n	n	-78	n
Cc1cc(C)n2cc(CSc3ccc(Cl)cc3)nc2n1	n	n	n	n	n	n
C[C@@H]1CN([C@H](C)CO)C(=O)Cc2cc(NS(=O)(=O)c3ccc(F)cc3)ccc2O[C@H]1CN(C)Cc1ccc(C(=O)O)cc1	n	n	x	x	n	x
NC(=O)c1ccc(NC(=O)COC(=O)CCC(=O)c2ccc(Cl)cc2)cc1	n	n	-31	n	n	n
SMILES	DRD3 agonist	ERG-DNA inh	D1 antag	D1 PAM	D3 antag	D1 ag
COc1ccccc1OCC(=O)NNC(=O)C1CCN(c2ncnc3sc(C)c(C)c23)CC1	n	n	n	n	n	n
COc1cccc(NC(=O)C2CCN(S(=O)(=O)c3ccc4c(c3)CC(C)N4C(C)=O)CC2)c1 (stereo unspecified)	n	n	n	n	n	n
NS(=O)(=O)c1ccc(CCNc2nccn(-c3cccc(C(F)(F)F)c3)c2=O)cc1	n	n	-32.0	n	x	n
CC(=O)c1c(C)oc2ccc(NS(=O)(=O)c3ccc(F)cc3C)cc12	n	n	n	n	n	n
O=C1CCCN1CCCNCC(O)c1ccccc1 (stereo unspecified)	n	n	n	n	n	n
COC(=O)c1sccc1NC(=S)OC	n	n	n	n	n	n
C/C(=N\NC(=O)c1cc(C)nc2ccccc12)c1ccccn1	n	n	n	n	-74	n
CCc1ccc2occ(CC(=O)Nc3c(C(=O)c4ccccc4)oc4ccccc34)c2c1	n	n	n	n	x	n
O=[N+]([O-])c1ccc(N/N=C/c2c[nH]c3ccccc23)c(S(=O)(=O)Nc2ccc(Cl)cc2)c1	n	n	n	n	u	45
COC(=O)c1c(-c2ccc(Cl)cc2)noc1N1CCN(c2cccc(C(F)(F)F)c2)CC1	95.3	n	n	n	x	n
CCn1c(CSc2nc(C)cc(C)n2)nnc1SCC(=O)Nc1nc(-c2ccccc2)cs1	n	n	n	n	n	37
CC1=CC(C)(C)N(C(=O)c2ccc(F)cc2)c2cc3c(cc21)OCO3	n	n	n	n	n	71.8
O=c1[nH]c(-[n+]2ccccc2)c(/C=N/NC([S-])=Nc2ccccc2)s1	n	n	n	n	n	174
CN(CCCC1CCCC1)C(=O)CC1C(=O)NCCN1Cc1cccc(F)c1F (stereo unspecified)	n	n	n	30	n	n
COc1ccc(/C(O)=C/c2nc3ccc(C(=O)NCCc4cccc(C)c4)cc3[nH]c2=O)cc1OC	n	n	n	n	n	71
NS(=O)(=O)c1ccc(CCNc2ncnc3c2cnn3-c2cccc(Cl)c2)cc1	n	n	-63.7	n	x	n
COc1ccc(NC(=O)Nc2sc(NS(=O)(=O)c3ccccc3)nc2C)cc1	n	n	-39	n	n	n
Nc1nonc1-n1nnc(C(=O)N/N=C/c2cccc(Cl)c2)c1CSc1ccccc1	39	n	n	n	n	n
OCc1cn(-c2ccccc2)nc1-c1cc2ccccc2o1	n	n	n	n	n	n
COc1cccc(-c2cc(C(=O)NCC3CCCO3)c3cc(C)cc(C)c3n2)c1 (stereo unspecified)	66	n	n	n	n	n
CC1Sc2ccccc2N(Cc2ccccc2)C1=O (stereo unspecified)	n	x	x	x	n	x
COc1ccc(-c2nnc(SCc3cccc(Cl)c3)o2)cc1	n	n	n	n	x	n
